The campaign covered roughly 1,200 compounds. About 480 (40%) were called active. Not shown: some 29% with an inconclusive outcome. Calls come from the whole dose curve; as a rule, active = well fitted inhibition curve with a large enough effect; inconclusive = small, poorly fitted or top-dose-only effect; inactive = no such curve, though single readings can be large or run the other way. The list shows a part of the results.
Potency is the fitted concentration of half-maximal effect.

This assay can be described thus: qHTS Assay to Find Inhibitors of Chronic Active B-Cell Receptor Signaling: Hit Validation in Primary Screen. Note: nearly all actives have a fitted effect of over 75% in size. The following applies: ABC-DLBCL IkB-luc/CBR ratio luminescence, 4 h; series mostly up to 46.1 µM. An outline of the steps:
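TMD8 ABC-DLBCL cells carrying doxycycline-inducible IkBa-green luciferase fusion and free red luciferase, 0.5% FBS, dosed 46 uM–3 nM with doxycycline for 4 h at 37C. Green/red luminescence ratio normalized to basal and 10 uM MG-132.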
With `C=CCN(CC=C)C(=S)NC(=O)c1ccc(OC)cc1`, the Potency entry is “inactive”.
Regarding `COc1cc(Br)cc(/C=C/c2ccc3cccc(O)c3n2)c1O`, the Potency was 20.6 µM (active).
Take `COc1ccc(/C=C/C(=O)c2cc(F)ccc2OC(=O)c2ccccc2C)cc1OC`: the Potency was 1.3 µM (active).
For `Cc1cc2nc(/C=C/c3cccnc3)[nH]c2cc1C` the value was 1.03 µM (active); for `Cc1c(C(=O)Oc2cccc3cccnc23)oc2ccccc12`, “inactive”; for `CCOC(=O)C(NCc1ccccc1)(NC(=O)c1ccccc1)C(F)(F)F` (stereo not given), “inactive”.
For `CCN(CC)S(=O)(=O)c1ccc(C(=O)NCCSc2c[nH]c3ccccc23)cc1` the value was “inactive”; for `Cc1ccccc1NC(=S)NCc1ccc2c(c1)cc(C)n2C`, 1.46 µM (active).
On to `O=C(/C=C\c1ccco1)Nc1cc([N+](=O)[O-])ccc1F`, for which the Potency is 1.84 µM (active).
Regarding `CCOC(=O)C1(C)C(C(=O)OC)=C(c2ccc(OC)cc2)c2ccccc2N1C(=O)OC` (stereo not given), the Potency entry was “inactive”.
Regarding `O=C(N/N=C/C(Br)=C\c1ccccc1)c1ccc2nc[nH]c2c1`, the Potency result was “inactive”.
Consider `Cc1ccccc1C(=O)N1CCC(C(=O)N2CCN(Cc3ccc4c(c3)OCO4)CC2)CC1`, for which the Potency result was “inactive”.
`OC[C@H]1O[C@@H](n2cnc3c(NC4CCCC4)ncnc32)[C@H](O)[C@@H]1O`: the Potency was 1.84 µM (active).
For the compound `CCOC(=O)c1[nH]c(C)c(C(=O)Nc2cc(Cl)ccc2C)c1C`, the Potency was 7.31 µM (active).
Take `C=CCn1c(SCC(=O)Nc2cccc(S(N)(=O)=O)c2)nc2sc(C)c(C)c2c1=O`: the Potency is 5.17 µM (active).
With `COc1ccc(Nc2cc(C)nc(-n3nc(C)cc3C)n2)cc1`, the Potency is 7.31 µM (active).
As to `Cc1cc(C)cc(C(=O)N2CC(=O)Nc3ccccc32)c1`, the Potency is 3.66 µM (active).
On to `COc1ccc2c(c1)C(C)=CC(C)(C)N2S(=O)(=O)c1ccc(NC(C)=O)cc1`, for which the Potency is 3.26 µM (active).
In the case of `CCN(CC(=O)Nc1ccccc1SC)Cc1nc2ccccc2c(=O)[nH]1`, the Potency entry was “inactive”.
For `COc1ccc(OC)c(S(=O)(=O)Nc2ccc(-c3ccc4nnc(C)n4n3)cc2)c1` the value was “inactive”; for `CC1=Nc2cc(C(=O)NCCCOC(C)C)ccc2Sc2ccc(C)cc21`, 7.31 µM (active); for `Cc1ccccc1OCCc1c(C)[nH]c(=S)[nH]c1=O`, 11.6 µM (active).
Take `Cc1ccnc(NC(=O)c2cccc(S(=O)(=O)Nc3ccc(C)cc3C)c2)c1`: the Potency entry is “inactive”.
`CC1(C)N=c2ccc([N+](=O)[O-])c(N)c2=[N+]1[O-]`: the Potency result is “inactive”.
As to `CCOc1cc(C(=O)N/N=C(\C)Cc2ccc(OC)cc2)cc(OCC)c1OCC`, the Potency entry is “inactive”.
For `Cc1ccc(COC(=O)c2cc([N+](=O)[O-])ccc2N2CCOCC2)cc1` the value was 5.8 µM (active); for `Oc1[nH]c2ccccc2c1N=NC(=S)N1CCOCC1`, “inactive”.
As for `NS(=O)(=O)c1cc(C(=O)OCC(=O)N2CCc3ccccc3C2)ccc1Cl`, the Potency entry is “inactive”.
Regarding `COc1cc(C(=O)N/N=C(\C)Cc2ccccc2)cc(OC)c1OC`, the Potency result is “inactive”.
As to `CCOc1ccc(S(=O)(=O)Nc2cc(OC)ccc2OC)cc1`, the Potency was 4.61 µM (active).
For `O=C(NCC(=O)N1CCCC(C(F)(F)F)C1)c1ccc(Oc2ccccc2)cc1` (stereo not given), the Potency result was “inactive”.
Regarding `CCCCC[C@H](O)/C=C/[C@@H]1[C@@H](C/C=C\CCCC(=O)OC)[C@@H](O)C[C@H]1O`, the Potency was 0.103 µM (active).
For the compound `CC[C@@H]1Cc2cc(O)ccc2C2=C1c1ccc(O)cc1C[C@H]2CC`, the Potency is 14.6 µM (active).
As for `CC(/C=N/NC(=O)c1cc(-c2ccncc2)nc2ccccc12)=C\c1ccco1`, the Potency was 1.64 µM (active).
Turning to `CC(C)N1C(=O)/C(=C/c2nc3ccccc3c(=O)n2-c2ccccc2)c2ccccc21`, the Potency was 18.4 µM (active).
For the compound `NC(=S)N=Nc1c(O)n(CCCl)c2ccccc12`, the Potency entry was “inactive”.
For `COc1ccccc1NC(=O)c1c(N=Cc2c(O)ccc3ccccc23)cnn1C`, the Potency is 3.26 µM (active).
Consider `COc1ccc(-c2ccc(CCC(=O)O)n2-c2ccccc2OC)cc1`, for which the Potency entry was “inactive”.
With `CCOc1ccc2nc(NC(=O)c3ccccn3)sc2c1`, the Potency was 14.6 µM (active).
As for `CC1CCC2C(=O)N(c3ccc(C(=O)Oc4cccc5cccnc45)cc3)C(=O)C2C1` (stereo not given), the Potency entry was “inactive”.
In the case of `CCOC(=O)c1[nH]c(C)c(C(=O)c2ccc(C)cc2)c1C`, the Potency entry was “inactive”.
Regarding `Nc1ncnc2c1ncn2[C@@H]1O[C@H](COP(=O)(O)O)[C@@H](O)[C@H]1O`, the Potency result was “inactive”.
Turning to `CCCCC[C@H](O)/C=C/[C@@H]1[C@@H](C/C=C\CCCC(=O)O)[C@@H](O)C[C@H]1O`, the Potency is 2.91 µM (active).
The result for `Clc1ccc2nc(-c3ccccc3)nc(C(Cl)Cl)c2c1` reads 4.61 µM (active); that for `Cc1cc(C)cc(N2CC(O)=C(c3nc4ccccc4c(=O)[nH]3)C2=N)c1`, “inactive”; that for `CCCn1nnc(NC(=S)NC(=O)c2ccc(-c3ccc(Br)cc3)o2)n1`, “inactive”.
`COc1ccc(NC(=O)C(=O)c2cn(CC(=O)N3CCCC3)c3ccccc23)cc1`: the Potency was 9.2 µM (active).
For `CC1=C(C(=O)Nc2ccc(CC(=O)NCc3ccc(OC(C)C)cc3)cc2)SCCO1`, the Potency was 1.3 µM (active).
For the compound `CCCCN1C(=O)N(C)C2C1N(C)C(=O)N2CCCC` (stereo not given), the Potency result is “inactive”.
For the compound `N#CC(C#N)=C(N)CSc1cccc[n+]1[O-]`, the Potency entry is “inactive”.
For the compound `CSc1ccc(COC(=O)c2cc([N+](=O)[O-])ccc2N2CCOCC2)cc1`, the Potency was 0.58 µM (active).
In the case of `CCOc1cc(-c2nnc(SCC(=O)NCc3ccccc3)nc2-c2ccc(OC)c(OCC)c2)ccc1OC`, the Potency was 2.59 µM (active).
As for `COc1cc(/C=C/c2ccc3cccc(O)c3n2)cc(OC)c1OC`, the Potency was 18.4 µM (active).
For the compound `O=C(OCC(=O)c1ccc[nH]1)c1ccc(Cl)c(Cl)c1`, the Potency result was “inactive”.
With `Cc1cccc(C)c1-n1c(C)cc(/C=N/NC(N)=S)c1C`, the Potency entry is “inactive”.
The result for `CCOc1ccc(OCc2ccc(C(=O)N/N=C(\C)c3ccccn3)cc2)cc1` reads “inactive”; that for `CCO[C@H]1OC(C(=O)NCc2nc3ccccc3[nH]2)=C[C@@H](C2CC2)[C@@H]1CCCO`, 18.4 µM (active); that for `CCn1c2ccccc2c2cc(NC(=O)c3cc(OC)cc(OC)c3)ccc21`, 2.06 µM (active).
As to `COc1ccc(CNC(=O)/C(C#N)=C/c2cccc(OC)c2OC)cc1`, the Potency is 18.4 µM (active).
Turning to `COc1ccc(S(=O)(=O)N2c3ccccc3OCC2C)cc1` (stereo not given), the Potency was 16.4 µM (active).
The result for `O=C(Nc1nc2ccc(F)cc2s1)c1ccccn1` reads 1.46 µM (active); that for `COc1cc(C(=O)N/N=C/c2cc([N+](=O)[O-])cs2)cc(OC)c1OC`, 20.6 µM (active); that for `CC1=NN(C(N)=S)C(=O)C1N=Nc1ccccc1` (stereo not given), “inactive”.
On to `CC(C)(C)NC(=S)N/N=C/c1cccnc1`, for which the Potency entry is “inactive”.
For `Cc1ccc(C(=O)c2cc([N+](=O)[O-])ccc2N2CCCCC2)cc1` the value was 2.31 µM (active).

Source of the values: PubChem BioAssay AID651558 (National Center for Advancing Translational Sciences (NCATS), 2012).
